Source: ChEMBL document CHEMBL1961873, “Compounds: GSK PKIS; Assays: Nanosyn kinase panel” (2012)

Assays:
[1] = test system: Epidermal growth factor receptor (Homo sapiens), P00533 [T790M]; conditions: at 1 µM
[2] = test system: Epidermal growth factor receptor (Homo sapiens), P00533 [L858R,T790M]; conditions: at 0.1 µM
[3] = test system: Epidermal growth factor receptor (Homo sapiens), P00533 [L858R,T790M]; conditions: at 1 µM
[4] = molecular target: Ephrin type-A receptor 2 (Homo sapiens) (UniProt P29317); conditions: at 0.1 µM
[5] = molecular target: Ephrin type-A receptor 2 (Homo sapiens) (UniProt P29317); conditions: at 1 µM
[6] = molecular target: T1, Ephrin type-A receptor 3 (Homo sapiens) (UniProt P29320); conditions: at 0.1 µM
T1 sequence (whole entry): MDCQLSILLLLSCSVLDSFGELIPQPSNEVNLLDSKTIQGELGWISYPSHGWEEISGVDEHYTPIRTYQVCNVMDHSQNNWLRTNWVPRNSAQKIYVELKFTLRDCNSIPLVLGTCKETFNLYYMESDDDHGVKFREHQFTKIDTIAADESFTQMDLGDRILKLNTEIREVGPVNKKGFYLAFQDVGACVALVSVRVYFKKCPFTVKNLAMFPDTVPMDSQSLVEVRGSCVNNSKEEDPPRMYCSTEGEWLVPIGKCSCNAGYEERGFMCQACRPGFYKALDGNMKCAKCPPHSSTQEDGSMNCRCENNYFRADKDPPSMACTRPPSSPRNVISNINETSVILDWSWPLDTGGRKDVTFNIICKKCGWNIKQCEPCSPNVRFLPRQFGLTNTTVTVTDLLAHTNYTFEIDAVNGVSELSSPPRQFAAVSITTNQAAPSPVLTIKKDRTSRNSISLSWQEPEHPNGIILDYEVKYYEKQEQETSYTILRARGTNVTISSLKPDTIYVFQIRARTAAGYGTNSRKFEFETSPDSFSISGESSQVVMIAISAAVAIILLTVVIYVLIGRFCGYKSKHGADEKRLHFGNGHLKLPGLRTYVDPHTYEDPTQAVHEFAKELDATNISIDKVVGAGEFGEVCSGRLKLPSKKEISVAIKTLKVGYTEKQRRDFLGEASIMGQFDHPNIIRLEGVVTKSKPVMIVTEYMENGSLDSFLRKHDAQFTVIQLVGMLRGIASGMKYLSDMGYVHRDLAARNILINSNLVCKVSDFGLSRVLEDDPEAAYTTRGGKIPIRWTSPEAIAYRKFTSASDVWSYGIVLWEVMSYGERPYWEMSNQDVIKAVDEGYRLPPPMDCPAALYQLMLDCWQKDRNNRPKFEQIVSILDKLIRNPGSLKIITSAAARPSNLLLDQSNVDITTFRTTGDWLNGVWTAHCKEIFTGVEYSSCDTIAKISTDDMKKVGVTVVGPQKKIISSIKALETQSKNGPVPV

[7] = molecular target: T1, Ephrin type-A receptor 3 (Homo sapiens); conditions: at 1 µM
[8] = molecular target: Ephrin type-A receptor 4 (Homo sapiens) (UniProt P54764); conditions: at 0.1 µM
[9] = molecular target: Ephrin type-A receptor 4 (Homo sapiens) (UniProt P54764); conditions: at 1 µM
[10] = molecular target: T2, Ephrin type-B receptor 2 (Homo sapiens) (UniProt P29323); conditions: at 0.1 µM
T2 sequence (whole entry): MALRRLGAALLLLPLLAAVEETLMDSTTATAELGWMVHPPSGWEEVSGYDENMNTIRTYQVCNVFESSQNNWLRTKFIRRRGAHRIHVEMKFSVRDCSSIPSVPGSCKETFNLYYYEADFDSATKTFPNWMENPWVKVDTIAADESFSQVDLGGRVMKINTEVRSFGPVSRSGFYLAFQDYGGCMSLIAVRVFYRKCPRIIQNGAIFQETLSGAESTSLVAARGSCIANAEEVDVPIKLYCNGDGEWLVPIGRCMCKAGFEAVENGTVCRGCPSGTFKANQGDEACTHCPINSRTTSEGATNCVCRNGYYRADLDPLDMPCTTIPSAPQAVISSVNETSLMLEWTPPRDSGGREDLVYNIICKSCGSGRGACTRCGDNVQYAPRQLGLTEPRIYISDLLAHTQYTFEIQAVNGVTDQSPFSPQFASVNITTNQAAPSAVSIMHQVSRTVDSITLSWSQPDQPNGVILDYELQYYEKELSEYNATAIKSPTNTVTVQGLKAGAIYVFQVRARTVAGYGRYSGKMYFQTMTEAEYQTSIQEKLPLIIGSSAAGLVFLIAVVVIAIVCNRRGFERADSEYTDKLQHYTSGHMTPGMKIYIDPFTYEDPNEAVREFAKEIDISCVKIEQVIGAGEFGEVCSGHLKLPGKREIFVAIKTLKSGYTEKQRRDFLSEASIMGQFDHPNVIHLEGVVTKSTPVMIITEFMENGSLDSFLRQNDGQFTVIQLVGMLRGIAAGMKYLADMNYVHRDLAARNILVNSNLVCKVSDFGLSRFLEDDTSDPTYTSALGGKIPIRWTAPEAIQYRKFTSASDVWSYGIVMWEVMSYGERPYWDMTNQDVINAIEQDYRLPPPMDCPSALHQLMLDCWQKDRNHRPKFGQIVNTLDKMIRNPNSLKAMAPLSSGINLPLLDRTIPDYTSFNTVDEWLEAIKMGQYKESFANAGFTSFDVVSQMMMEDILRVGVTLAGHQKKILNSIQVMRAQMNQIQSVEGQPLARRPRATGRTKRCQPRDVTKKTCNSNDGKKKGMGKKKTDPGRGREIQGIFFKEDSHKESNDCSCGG

[11] = molecular target: T2, Ephrin type-B receptor 2 (Homo sapiens); conditions: at 1 µM
[12] = molecular target: T3, Ephrin type-B receptor 3 (Homo sapiens) (UniProt P54753); conditions: at 0.1 µM
T3 sequence (whole entry): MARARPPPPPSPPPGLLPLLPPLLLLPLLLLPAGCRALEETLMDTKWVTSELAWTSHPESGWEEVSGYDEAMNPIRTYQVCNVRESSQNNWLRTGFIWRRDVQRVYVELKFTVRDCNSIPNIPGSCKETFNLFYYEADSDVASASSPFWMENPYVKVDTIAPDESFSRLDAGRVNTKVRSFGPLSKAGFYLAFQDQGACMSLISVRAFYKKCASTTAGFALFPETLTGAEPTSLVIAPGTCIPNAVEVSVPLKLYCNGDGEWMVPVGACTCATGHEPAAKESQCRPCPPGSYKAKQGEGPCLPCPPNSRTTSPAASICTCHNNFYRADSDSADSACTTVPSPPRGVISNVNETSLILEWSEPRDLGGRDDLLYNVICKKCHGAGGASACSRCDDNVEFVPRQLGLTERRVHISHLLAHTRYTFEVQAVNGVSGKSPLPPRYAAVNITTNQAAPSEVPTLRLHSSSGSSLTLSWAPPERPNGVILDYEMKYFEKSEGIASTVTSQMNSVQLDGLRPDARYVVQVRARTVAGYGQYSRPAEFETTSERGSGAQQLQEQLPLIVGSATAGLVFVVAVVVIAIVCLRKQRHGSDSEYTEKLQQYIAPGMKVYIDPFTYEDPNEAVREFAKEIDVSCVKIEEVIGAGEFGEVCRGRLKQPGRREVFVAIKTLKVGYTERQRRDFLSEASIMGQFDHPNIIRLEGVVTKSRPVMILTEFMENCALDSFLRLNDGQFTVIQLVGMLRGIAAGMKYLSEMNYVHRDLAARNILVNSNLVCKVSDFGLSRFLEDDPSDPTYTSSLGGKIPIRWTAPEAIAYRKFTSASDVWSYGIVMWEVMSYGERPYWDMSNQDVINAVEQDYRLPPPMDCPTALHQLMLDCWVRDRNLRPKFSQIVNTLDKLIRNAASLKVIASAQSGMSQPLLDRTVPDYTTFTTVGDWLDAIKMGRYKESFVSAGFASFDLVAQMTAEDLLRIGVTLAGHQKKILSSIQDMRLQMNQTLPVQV

[13] = molecular target: T3, Ephrin type-B receptor 3 (Homo sapiens); conditions: at 1 µM
[14] = molecular target: T4, Ephrin type-B receptor 4 (Homo sapiens) (UniProt P54760); conditions: at 0.1 µM
T4 sequence (whole entry): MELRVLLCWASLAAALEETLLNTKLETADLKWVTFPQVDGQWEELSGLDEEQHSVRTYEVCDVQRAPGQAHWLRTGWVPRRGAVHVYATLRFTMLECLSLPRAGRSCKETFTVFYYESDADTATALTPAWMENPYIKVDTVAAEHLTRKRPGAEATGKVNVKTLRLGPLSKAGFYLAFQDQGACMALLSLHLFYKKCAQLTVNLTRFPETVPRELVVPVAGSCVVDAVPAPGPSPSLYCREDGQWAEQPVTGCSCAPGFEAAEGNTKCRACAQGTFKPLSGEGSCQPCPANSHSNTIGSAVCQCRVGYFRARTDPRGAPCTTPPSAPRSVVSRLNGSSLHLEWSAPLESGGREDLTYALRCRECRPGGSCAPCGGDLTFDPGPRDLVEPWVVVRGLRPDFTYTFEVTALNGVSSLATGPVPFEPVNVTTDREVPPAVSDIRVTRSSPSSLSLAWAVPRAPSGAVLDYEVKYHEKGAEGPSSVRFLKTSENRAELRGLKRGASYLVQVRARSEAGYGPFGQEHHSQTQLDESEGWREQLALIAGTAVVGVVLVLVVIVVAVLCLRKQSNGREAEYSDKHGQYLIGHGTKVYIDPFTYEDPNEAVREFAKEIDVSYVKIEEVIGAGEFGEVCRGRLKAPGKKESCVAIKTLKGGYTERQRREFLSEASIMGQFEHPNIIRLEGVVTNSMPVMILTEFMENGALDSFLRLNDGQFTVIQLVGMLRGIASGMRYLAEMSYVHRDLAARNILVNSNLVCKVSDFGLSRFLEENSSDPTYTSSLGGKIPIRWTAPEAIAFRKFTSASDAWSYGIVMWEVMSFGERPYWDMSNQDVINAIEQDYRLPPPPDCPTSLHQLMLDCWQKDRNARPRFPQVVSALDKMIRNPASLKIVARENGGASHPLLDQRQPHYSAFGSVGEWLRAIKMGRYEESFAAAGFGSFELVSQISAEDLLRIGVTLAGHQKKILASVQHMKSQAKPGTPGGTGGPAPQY

[15] = molecular target: T4, Ephrin type-B receptor 4 (Homo sapiens); conditions: at 1 µM
[16] = molecular target: Receptor tyrosine-protein kinase erbB-2 (Homo sapiens) (UniProt P04626); conditions: at 0.1 µM
[17] = molecular target: Receptor tyrosine-protein kinase erbB-2 (Homo sapiens) (UniProt P04626); conditions: at 1 µM
[18] = molecular target: Receptor tyrosine-protein kinase erbB-4 (Homo sapiens) (UniProt Q15303); conditions: at 0.1 µM
[19] = molecular target: Receptor tyrosine-protein kinase erbB-4 (Homo sapiens) (UniProt Q15303); conditions: at 1 µM
[20] = molecular target: Tyrosine-protein kinase Fer (Homo sapiens) (UniProt P16591); conditions: at 0.1 µM;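 note: reported figures are averaged percent inhibition of FER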

Chain of Ephrin type-A receptor 2 (Homo sapiens) (P29317 whole entry): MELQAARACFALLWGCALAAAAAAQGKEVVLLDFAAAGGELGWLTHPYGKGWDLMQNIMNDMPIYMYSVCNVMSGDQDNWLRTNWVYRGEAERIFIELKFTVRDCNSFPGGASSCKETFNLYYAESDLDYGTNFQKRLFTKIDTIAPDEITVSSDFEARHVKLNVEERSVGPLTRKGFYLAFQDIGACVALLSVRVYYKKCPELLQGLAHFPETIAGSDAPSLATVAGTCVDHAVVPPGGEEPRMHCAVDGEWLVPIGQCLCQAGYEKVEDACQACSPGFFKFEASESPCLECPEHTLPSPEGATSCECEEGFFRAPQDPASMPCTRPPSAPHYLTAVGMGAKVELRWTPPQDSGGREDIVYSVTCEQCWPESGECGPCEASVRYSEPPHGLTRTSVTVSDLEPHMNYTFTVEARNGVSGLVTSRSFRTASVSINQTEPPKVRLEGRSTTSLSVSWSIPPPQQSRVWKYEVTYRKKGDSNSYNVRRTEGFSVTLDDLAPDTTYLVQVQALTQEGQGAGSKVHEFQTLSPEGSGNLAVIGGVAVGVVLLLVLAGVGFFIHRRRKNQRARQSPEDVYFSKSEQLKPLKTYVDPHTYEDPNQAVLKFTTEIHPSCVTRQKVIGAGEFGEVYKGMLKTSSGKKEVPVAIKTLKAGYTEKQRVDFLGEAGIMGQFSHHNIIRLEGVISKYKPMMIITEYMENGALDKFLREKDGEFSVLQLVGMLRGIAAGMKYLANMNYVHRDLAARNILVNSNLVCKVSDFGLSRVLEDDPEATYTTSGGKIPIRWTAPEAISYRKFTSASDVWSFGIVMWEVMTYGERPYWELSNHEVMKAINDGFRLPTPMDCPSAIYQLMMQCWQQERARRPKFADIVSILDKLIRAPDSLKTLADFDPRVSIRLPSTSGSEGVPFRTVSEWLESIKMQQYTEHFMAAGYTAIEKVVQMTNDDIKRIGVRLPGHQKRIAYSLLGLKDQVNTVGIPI
Chain of Epidermal growth factor receptor (Homo sapiens), P00533 [T790M] (P00533 whole entry T790M): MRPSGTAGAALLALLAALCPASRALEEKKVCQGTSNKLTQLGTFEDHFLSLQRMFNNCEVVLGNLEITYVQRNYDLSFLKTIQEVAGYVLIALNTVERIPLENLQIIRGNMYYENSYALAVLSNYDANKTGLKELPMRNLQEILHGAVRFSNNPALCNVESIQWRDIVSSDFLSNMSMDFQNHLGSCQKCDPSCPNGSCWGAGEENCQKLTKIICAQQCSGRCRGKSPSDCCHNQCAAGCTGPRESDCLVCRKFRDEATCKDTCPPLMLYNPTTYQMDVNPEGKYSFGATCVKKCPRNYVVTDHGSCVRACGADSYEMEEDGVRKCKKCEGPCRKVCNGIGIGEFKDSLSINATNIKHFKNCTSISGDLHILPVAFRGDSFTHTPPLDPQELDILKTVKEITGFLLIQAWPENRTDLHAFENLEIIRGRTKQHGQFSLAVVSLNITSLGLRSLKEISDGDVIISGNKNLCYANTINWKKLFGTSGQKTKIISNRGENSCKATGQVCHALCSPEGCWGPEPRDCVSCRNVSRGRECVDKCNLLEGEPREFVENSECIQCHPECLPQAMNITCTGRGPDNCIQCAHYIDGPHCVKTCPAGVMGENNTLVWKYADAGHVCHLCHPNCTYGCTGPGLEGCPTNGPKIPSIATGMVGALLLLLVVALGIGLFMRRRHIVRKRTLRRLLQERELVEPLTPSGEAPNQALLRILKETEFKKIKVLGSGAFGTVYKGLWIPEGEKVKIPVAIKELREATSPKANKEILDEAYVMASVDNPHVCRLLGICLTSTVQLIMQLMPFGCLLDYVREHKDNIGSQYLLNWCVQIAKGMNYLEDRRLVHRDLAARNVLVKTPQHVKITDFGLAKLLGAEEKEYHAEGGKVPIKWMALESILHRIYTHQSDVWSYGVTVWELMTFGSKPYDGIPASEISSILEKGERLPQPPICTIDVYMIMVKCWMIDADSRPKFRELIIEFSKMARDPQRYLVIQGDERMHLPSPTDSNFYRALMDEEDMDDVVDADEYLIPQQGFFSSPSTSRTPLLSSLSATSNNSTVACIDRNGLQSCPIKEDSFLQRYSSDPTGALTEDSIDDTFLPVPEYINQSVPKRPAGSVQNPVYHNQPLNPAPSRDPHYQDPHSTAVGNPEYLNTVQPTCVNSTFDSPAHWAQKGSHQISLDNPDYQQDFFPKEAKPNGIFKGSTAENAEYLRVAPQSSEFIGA
Chain of Receptor tyrosine-protein kinase erbB-2 (Homo sapiens) (P04626 whole entry): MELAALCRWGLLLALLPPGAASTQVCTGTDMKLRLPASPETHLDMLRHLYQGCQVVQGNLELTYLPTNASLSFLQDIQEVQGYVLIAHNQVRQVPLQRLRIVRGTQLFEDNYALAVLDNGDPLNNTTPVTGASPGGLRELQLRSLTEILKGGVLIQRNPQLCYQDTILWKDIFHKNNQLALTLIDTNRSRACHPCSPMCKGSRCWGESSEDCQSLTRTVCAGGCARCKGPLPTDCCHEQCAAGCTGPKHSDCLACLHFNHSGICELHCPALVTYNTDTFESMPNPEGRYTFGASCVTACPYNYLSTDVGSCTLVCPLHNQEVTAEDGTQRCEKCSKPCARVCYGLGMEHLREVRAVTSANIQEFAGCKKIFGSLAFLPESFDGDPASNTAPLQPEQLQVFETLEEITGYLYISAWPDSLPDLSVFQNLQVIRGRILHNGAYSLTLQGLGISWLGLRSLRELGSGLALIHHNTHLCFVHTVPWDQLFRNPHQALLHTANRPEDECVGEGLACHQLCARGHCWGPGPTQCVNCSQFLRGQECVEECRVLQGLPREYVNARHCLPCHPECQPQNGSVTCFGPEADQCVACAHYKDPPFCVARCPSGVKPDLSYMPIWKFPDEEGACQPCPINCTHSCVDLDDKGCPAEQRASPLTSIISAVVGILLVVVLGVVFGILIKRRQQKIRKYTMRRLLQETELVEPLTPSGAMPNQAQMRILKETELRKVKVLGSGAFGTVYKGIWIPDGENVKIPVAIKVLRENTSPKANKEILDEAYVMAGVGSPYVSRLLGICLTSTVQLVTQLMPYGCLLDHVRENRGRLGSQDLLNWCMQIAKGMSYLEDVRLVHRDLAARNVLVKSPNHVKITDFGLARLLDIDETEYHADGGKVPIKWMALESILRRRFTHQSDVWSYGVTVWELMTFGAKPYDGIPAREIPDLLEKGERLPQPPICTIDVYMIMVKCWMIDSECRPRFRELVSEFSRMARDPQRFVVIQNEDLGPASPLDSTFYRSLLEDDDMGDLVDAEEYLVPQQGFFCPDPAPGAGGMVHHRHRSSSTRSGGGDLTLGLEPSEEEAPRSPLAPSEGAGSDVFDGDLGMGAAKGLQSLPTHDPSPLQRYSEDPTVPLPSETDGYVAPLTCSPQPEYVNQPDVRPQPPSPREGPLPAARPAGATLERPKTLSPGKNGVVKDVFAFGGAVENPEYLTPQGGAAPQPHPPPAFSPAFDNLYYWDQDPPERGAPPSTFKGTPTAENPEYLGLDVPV
Chain of Receptor tyrosine-protein kinase erbB-4 (Homo sapiens) (Q15303 whole entry): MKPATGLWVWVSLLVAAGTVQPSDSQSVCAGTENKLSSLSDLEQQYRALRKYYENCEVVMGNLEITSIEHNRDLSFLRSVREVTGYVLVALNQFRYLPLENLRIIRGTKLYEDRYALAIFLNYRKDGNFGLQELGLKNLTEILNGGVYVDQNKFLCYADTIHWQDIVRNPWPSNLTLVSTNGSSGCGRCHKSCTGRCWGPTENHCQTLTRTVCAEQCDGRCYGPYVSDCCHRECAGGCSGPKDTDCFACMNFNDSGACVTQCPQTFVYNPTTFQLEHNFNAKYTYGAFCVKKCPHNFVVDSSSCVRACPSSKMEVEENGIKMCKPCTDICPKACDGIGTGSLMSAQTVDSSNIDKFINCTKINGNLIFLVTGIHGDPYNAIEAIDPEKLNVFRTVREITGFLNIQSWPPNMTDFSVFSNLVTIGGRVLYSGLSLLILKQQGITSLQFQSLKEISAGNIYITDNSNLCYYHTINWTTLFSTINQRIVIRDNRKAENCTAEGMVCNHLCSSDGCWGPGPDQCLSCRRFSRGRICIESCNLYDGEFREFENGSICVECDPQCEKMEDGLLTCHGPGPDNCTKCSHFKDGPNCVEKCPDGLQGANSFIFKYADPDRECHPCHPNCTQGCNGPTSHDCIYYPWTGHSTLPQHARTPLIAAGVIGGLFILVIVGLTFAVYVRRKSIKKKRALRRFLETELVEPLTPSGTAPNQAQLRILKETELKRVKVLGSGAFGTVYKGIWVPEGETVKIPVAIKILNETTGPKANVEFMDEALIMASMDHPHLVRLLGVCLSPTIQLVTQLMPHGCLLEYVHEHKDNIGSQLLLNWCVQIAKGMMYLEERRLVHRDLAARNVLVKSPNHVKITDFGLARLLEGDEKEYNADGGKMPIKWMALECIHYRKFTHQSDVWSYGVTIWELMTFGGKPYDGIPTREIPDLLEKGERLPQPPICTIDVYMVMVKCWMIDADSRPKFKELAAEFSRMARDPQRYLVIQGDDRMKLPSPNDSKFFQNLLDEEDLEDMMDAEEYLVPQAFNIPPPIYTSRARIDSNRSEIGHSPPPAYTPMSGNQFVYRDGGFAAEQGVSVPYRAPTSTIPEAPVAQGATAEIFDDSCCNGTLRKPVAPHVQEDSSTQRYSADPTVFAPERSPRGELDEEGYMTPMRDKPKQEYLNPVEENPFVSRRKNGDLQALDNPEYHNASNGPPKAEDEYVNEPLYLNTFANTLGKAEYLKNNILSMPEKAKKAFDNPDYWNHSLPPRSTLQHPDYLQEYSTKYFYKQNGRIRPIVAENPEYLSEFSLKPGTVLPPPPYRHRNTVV

Row | SMILES | inhibition [1] [%] | inhibition [2] [%] | inhibition [3] [%] | inhibition [4] [%] | inhibition [5] [%] | inhibition [6] [%] | inhibition [7] [%] | inhibition [8] [%] | inhibition [9] [%] | inhibition [10] [%] | inhibition [11] [%] | inhibition [12] [%] | inhibition [13] [%] | inhibition [14] [%] | inhibition [15] [%] | inhibition [16] [%] | inhibition [17] [%] | inhibition [18] [%] | inhibition [19] [%] | inhibition [20] [%]
1 | CS(=O)(=O)CCNCc1ccc(-c2ccc3ncnc(Nc4ccc(OCc5ccccc5)cc4)c3c2)o1 | 12.4 | 0.12 | 4.35 | 1.77 | 1.18 | 5.21 | 5.62 | 9.98 | 11.5 | 6.07 | 7.66 | 5.28 | 5.08 | 3.4 | 3 | 15.1 | 73 | 84.6 | 96.6 | 1.45
2 | Cc1c2ccc(N(C)c3ccnc(Nc4cccc(S(N)(=O)=O)c4)n3)cc2nn1C | 3.28 | 2.62 | 13.1 | -1.48 | 2.19 | 0.79 | 2.97 | 8.51 | 14.2 | 5.88 | 23.3 | 3.38 | 0.55 | 0.19 | 10.3 | 1.55 | -3.44 | 5.59 | 12.1 | 25.1
3 | NS(=O)(=O)c1ccc(N/N=C2\C(=O)Nc3ccc(C(=O)NCc4ccncc4)cc32)cc1 | 5.2 | 0.1 | 2.72 | 1.72 | 1.75 | 4.4 | 3.58 | 8.7 | 15 | 4.03 | 11.1 | 3.93 | 2.6 | 1.83 | 4.17 | 2.22 | 6.09 | 6.54 | 7.07 | 2.36
4 | COc1ccc2ncn(-c3cc(O[C@H](C)c4ccccc4C(F)(F)F)c(C(N)=O)s3)c2c1 | -1.39 | -1.39 | -0.48 | -3.1 | -4.03 | 0.39 | 2.63 | 0.27 | 0.47 | 1.25 | 1.95 | 1.32 | 0.52 | -1.21 | 1.77 | -0.36 | -1.72 | 1.06 | 3.12 | 1.06
5 | CNC(=O)c1ncccc1Nc1nc(Nc2cc3c(cc2OC)CCCN3C(=O)CN(C)C)nc2[nH]ccc12 | 54.4 | 43.7 | 80.5 | 0.62 | 0.22 | 5.44 | 5.06 | 7.88 | 7.89 | 8.66 | 9.33 | 4.77 | -0.74 | 1.64 | 2.22 | 3.4 | 3.24 | 10.7 | 20.2 | 71.3
6 | OCCCNc1nccc(-c2c(-c3ccc(F)cc3)nn3cc(C(F)(F)F)ccc23)n1 | -0.33 | -1.34 | 5.46 | 1.26 | 1.9 | 2.86 | 3.67 | 8.53 | 13.3 | 8.48 | 28.2 | 4.77 | 1.45 | 1.6 | 7.56 | 0.24 | -0.41 | 8.07 | 14.4 | 1.98
7 | COc1cccc(Nc2nccc(-c3cnn4ncccc34)n2)c1 | 1.13 | 4.75 | 9.99 | 1.1 | 12.2 | 4.37 | 8.81 | 9.73 | 36.6 | 9.43 | 36 | 1.65 | -3.88 | 2.75 | 16.1 | -0.16 | 1.64 | 8.21 | 3.05 | 9.45
